A selection: hits, their analogues and other compounds. The true share with any hit is near 4%.
D1 ag – human D1 receptor agonism; actives 1% (n = 360,000); HEK293 T-REx D1 cells, calcium flux, agonist mode; P21728; AID 504660; activation, % at 2 µM; further: 0% is about no effect
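Agonism was scored from calcium flux recorded over 180 s (1 read/s) after pintool compound addition, following a 10-cycle baseline. Cells were inducible force-coupled HEK293 TREx D1, plated overnight at 30 C and loaded with no-wash calcium dye.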
TRHR ag – agonists of human TRH receptor. actives 0.18% (n = 360,000). AID 493084. P34981. activation, % at 2 µM. TRHR cells, calcium flux fluo-8, FDSS agonist mode; further: 0% is about no effect
Target sequence (P34981 whole entry, looked up): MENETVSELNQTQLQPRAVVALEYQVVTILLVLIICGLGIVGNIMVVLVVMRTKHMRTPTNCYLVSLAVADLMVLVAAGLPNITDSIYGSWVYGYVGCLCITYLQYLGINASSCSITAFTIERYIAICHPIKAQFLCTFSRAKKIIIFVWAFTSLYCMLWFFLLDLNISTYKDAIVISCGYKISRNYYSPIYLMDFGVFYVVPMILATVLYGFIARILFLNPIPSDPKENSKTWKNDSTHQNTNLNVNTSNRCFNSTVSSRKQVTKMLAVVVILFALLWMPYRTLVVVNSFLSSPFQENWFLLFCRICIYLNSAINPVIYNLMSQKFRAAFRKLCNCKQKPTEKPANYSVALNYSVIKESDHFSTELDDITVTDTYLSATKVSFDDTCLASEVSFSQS
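TRHR-expressing cells loaded with fluo-8 calcium dye; 23 nL library compound pin-transferred, kinetic FDSS fluorescence (Ex 480/Em 530) recorded about 180 s for agonist-induced calcium release, before a 10 nM TRH EC20 addition for potentiator mode.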
D1 PAM – human D1 dopamine receptor positive modulation; potentiation, % at 10 µM; actives 0.036% (n = 360,000); HEK293 TREx D1 cells, calcium flux, dopamine EC20 potentiation; AID 504651; P21728; in the data active means potentiation above about 30%; further: 0% is about no effect
D1 antagonist – blocks dopamine activation of the human D1 receptor | P21728 | HEK293 TREx D1 cells, calcium flux, dopamine EC80; active compounds read low | activity change, negative = inhibition, % at 10 µM | actives 3.2% (n = 360,000); in the data active means activity change below about -30%; further: on the % scale 0 is the no-effect control and ±100 the full control effect
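Inducible Hek293 Trex D1 cells (tetracycline, overnight, 30 C). Calcium dye 30–90 min RT. Antagonist mode: EC80 dopamine added after 180 s compound read.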
TRHR enhancer – allosterically enhances the human TRH receptor. TRHR cells, fluo-8 calcium fluorescence, EC20 TRH enhancement. enhancement, % at 2 µM. actives 0.66% (n = 360,000); in the data active means enhancement above about 30%; further: 0% is about no effect
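TRHR-expressing cells loaded with fluo-8 calcium dye were read kinetically (ex 480/em 530) during compound addition, then stimulated with an EC20 of TRH (10 nM final). Enhancement of the Gq-mediated intracellular calcium response was scored.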
GRP78 ERSR act – inducers of ER stress response in human glioma cells; U87-MG GRP78 promoter luciferase reporter, 16 h; Potency, µM, inactives show at the top dose activation, actives largely listed as activators; actives 0.02% (n = 420,000); active means well fitted activation curve with a large enough effect; further: potency means the concentration at half of the fitted maximal effect; series mostly up to about 76 µM; % of control where 0% means no effect; nearly all actives have a fitted effect of over 35% in size
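Stably transfected U87-MG glioma cells carrying a GRP78-based luciferase sensor; 16 h compound incubation. Luminescence end-point read 10 min after Bright-Glo addition at room temperature.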
* hit, by the source's call; nt = not tested or not shown. Unless noted, no stated cut-off is given here; in the data, active means activation above about 30%; inactive means the rest.

SMILES | D1 ag | TRHR ag | D1 PAM | D1 antagonist | TRHR enhancer | GRP78 ERSR act
O=C(Nc1nc2cc3c(cc2s1)OCCO3)C1=COCCO1 | 3 | 0 | 2 | 4 | 0 | -19%
c1ccc(OCCSc2nc3ccccc3o2)cc1 | 2 | 0 | -3 | -8 | 0 | 3%
COc1ccc(C2C(C#N)=C(C)NC3=C2C(=O)CC(C)(C)C3)c(OC)c1 (configuration not stated) | 0 | 0 | -3 | -11 | 0 | -2%
Cc1nc2scc(C)n2c(=O)c1S(=O)(=O)Nc1cccc(C(F)(F)F)c1 | 22 | 1 | -2 | -24 | 5 | -4%
O=C(O)C1CCC(Cn2c(SCc3cc(=O)n4cc(Br)ccc4n3)nc3ccsc3c2=O)CC1 (configuration not stated) | -2 | -1 | -3 | -1 | 0 | -2%
COCC1CCN(C(=O)c2cc(COc3cccc4cnccc34)on2)CC1 | 22 | 1 | -7 | -12 | 9 | -2%
CC(Cc1cccnc1)NC(=O)c1cc(COc2ccc(F)cc2Cl)on1 (configuration not stated) | 10 | 2 | -10 | -34* | -8 | 2%
CC(C)N(Cc1ccccc1)C(=O)c1cc2ccc3cccnc3c2[nH]1 | 6 | 1 | 4 | -34* | -9 | -1%
O=C(CSc1nnc(CCCN2C(=O)c3cccc4cccc(c34)C2=O)n1-c1ccccc1)N1CCCCC1 | 3 | 0 | -7 | -79* | -3 | -3%
Cc1ccccc1CNS(=O)(=O)c1c(C(=O)N2CCCC2)c(C)n(C)c1C | -1 | 0 | -8 | -23 | 35* | -2%
O=C(c1ccc(Cl)cc1)N1CCN(c2ccc(F)cc2)CC1 | -3 | 0 | -7 | 15 | -1 | -1%
Cc1[nH]nc(N2CCCCCC2)c1[N+](=O)[O-] | 1 | 0 | -9 | -41* | 0 | -4%
CN(C)c1ccc(C(CNC(=O)c2ccc(C(C)(C)C)cc2)N2CCCC2)cc1 (configuration not stated) | 38* | 2 | 3 | -9 | 5 | -3%
CCCC(C)C(=O)Nc1ncc(S(=O)(=O)c2ccc([N+](=O)[O-])cc2)s1 (configuration not stated) | 59* | -1 | 6 | -68* | 15 | -3%
COC(=O)C1C/C(=N\NS(=O)(=O)c2ccc(C)cc2)c2ccccc2C1 (configuration not stated) | 0 | -1 | 2 | -4 | 1 | -3%
COc1ccc(-c2nnc(NC(=O)c3ccc(S(=O)(=O)N4COCC4(C)C)cc3)o2)cc1 | 4 | -1 | -7 | -18 | 3 | -3%
CCOc1ccc(C(=O)N2CCN(c3cnn(-c4ccccc4)c(=O)c3Cl)CC2)cc1 | 1 | 1 | -4 | -11 | 0 | -2%
CN(C)CCCN(C(=O)c1nc2ccccc2s1)c1nc2ccc(F)cc2s1 | nt | nt | nt | nt | nt | 1%
CCc1ccc(NC(=O)N(Cc2c[nH]c3ccccc23)C2CCCCC2)cc1 | 3 | 2 | -2 | -3 | 13 | 1%
CN(CC(=O)Nc1ccc(N2CCOCC2)cc1)C(=O)c1cccc(Cl)c1Cl | 3 | 0 | -9 | -36* | 3 | 2%
C#CCN1C(=O)S/C(=C\c2ccc(-c3ccc(Cl)c(C(=O)O)c3)o2)C1=O | 2 | 1 | 4 | 9 | 32* | 3%
CCn1cc(C(=O)NC(C)C)c(=O)c2cc(F)c(N3CCN(C(=O)c4ccco4)CC3)cc21 | 5 | 0 | -3 | -31* | 1 | -1%
Cc1ccc(NC(=O)C2CCC(=O)N2C(=O)OCc2ccccc2)cc1 (configuration not stated) | 0 | 0 | -5 | -3 | 4 | -4%
COc1cc(NC(=O)C2CC2C)c(C(=O)O)cc1OC (configuration not stated) | 2 | 0 | -2 | -8 | 2 | -3%
Cc1ccc(N=CC=C2OC(C)(C)C(C)(C)O2)c(C)c1 | 1 | 0 | -3 | -42* | 4 | 15%
SMILES | D1 ag | TRHR ag | D1 PAM | D1 antagonist | TRHR enhancer | GRP78 ERSR act
Nc1nc2c(ncn2C2CC(O)C(CO)O2)c(=O)[nH]1 (configuration not stated) | nt | nt | nt | nt | nt | -3%
O=C(O)c1cccc(-c2csc(C(O)c3ccc(F)c(F)c3)n2)c1 (configuration not stated) | nt | nt | nt | nt | nt | -4%
CCOC(=O)CC1C(=O)NCCN1c1nc2c(C)cccn2c(=O)c1/C=C1\SC(=S)N(CC(C)C)C1=O (configuration not stated) | 111* | 24 | -5 | -15 | 0 | nt
CC1(CC(=O)N/N=C/c2cc(Br)c(O)cc2O)OCCO1 | 2 | 0 | -7 | -4 | -7 | 0%
N#Cc1cccc(CN2CCC(=O)N([C@H](CO)Cc3ccccc3)CC2)c1 | -1 | 1 | 6 | -45* | -4 | -3%
CN(C)S(=O)(=O)N1CCN(c2cc(Cl)ccc2Cl)CC1 | 40* | 0 | -5 | 14 | 35* | -2%
C=CCN(C)NC(=S)Nc1ccccc1 | 2 | 0 | -9 | -1 | -1 | 1%
O=C(c1ccccc1Cl)N(Cc1ccco1)Cc1ccco1 | 4 | -2 | -3 | -14 | -5 | -3%
Cc1ccc([N+](=O)[O-])cc1NC(=O)CCSc1ccc(Cl)cc1 | 34* | -2 | -9 | -42* | -5 | -4%
COc1cccc(N2CCN(C(=O)c3cc(C)oc3C)CC2)c1 | 1 | 0 | -1 | -43* | -5 | -1%
Cc1nn(C(C)C(=O)NCC2CCCO2)c(=O)c2cc3occc3n12 (configuration not stated) | 0 | 1 | -9 | -33* | 5 | -1%
NC(=O)C1CCN(C(=O)COc2ccc3ccccc3c2Br)CC1 | 3 | 1 | -7 | -64* | -1 | -2%
CC(=O)c1nc(N2C(=O)CC(Cc3cccc(C)c3)C2=O)sc1C (configuration not stated) | 4 | 0 | -5 | -53* | 1 | -5%
COc1ccc(S(=O)(=O)Nc2ccc3c(c2)OCCO3)cc1Cl | 18 | 0 | -8 | -32* | 2 | -2%
O=C1c2ccccc2-c2cccc(NS(=O)(=O)c3ccc(C(F)(F)F)cc3)c21 | 55* | 15 | 0 | 3 | 1 | 2%
Cc1oc(-c2cccc(Cl)c2)nc1CN1CCC(C(=O)NCCCN2CCN(c3ccc(F)cc3)CC2)CC1 | 16 | 0 | -4 | -15 | 0 | -2%
CCCC(=O)OCC(=O)Nc1ccccc1C#N | 0 | 1 | -5 | -25 | 1 | -1%
COC(=O)[C@H](CC(C)C)NC(=O)Cn1cnc2c(SC)nc(N)nc21 | nt | nt | nt | nt | nt | 0%
CCOC(=O)C1=C(C)NC(C)=C(C(=O)OCC)C1c1ccc(OC)c(OC)c1 | nt | nt | nt | nt | nt | 1%
CCNC(C(=O)c1c[nH]c2c(CC)cccc12)c1ccccc1 (configuration not stated) | 63* | -1 | -6 | -11 | 3 | 4%
COc1ccc(/C=C/C(=O)Nc2nc3n(n2)C(c2ccccc2)C=C(c2ccc(Cl)cc2)N3)cc1 (configuration not stated) | 9 | 1 | -2 | 5 | 0 | -6%
